# Assay results as given in PubChem BioAssay AID1851 (National Center for Advancing Translational Sciences (NCATS), 2009).
# Where “and” joins values, the source holds several entries; their conditions need not be identical. Identical values can stand only once. Out of some 16,000 compounds screened, about 5,800 (36%) were called active. Not shown: some 23% with an inconclusive outcome. Calls come from the whole dose curve; as a rule, active = well fitted curve in the direction sought with a large enough effect; inconclusive = small, poorly fitted or top-dose-only effect, or effect the other way; inactive = no such curve, though single readings can be large or run the other way. This is one part of the list. More than one record can exist for a structure, and the calls need not agree. Square brackets hold non-standard residues; d marks the D form. Peptide text beside a SMILES is read from it.
# Target: Cytochrome P450 2C19 (Homo sapiens) (UniProt P33261)
# Sequence (P33261 whole entry, looked up): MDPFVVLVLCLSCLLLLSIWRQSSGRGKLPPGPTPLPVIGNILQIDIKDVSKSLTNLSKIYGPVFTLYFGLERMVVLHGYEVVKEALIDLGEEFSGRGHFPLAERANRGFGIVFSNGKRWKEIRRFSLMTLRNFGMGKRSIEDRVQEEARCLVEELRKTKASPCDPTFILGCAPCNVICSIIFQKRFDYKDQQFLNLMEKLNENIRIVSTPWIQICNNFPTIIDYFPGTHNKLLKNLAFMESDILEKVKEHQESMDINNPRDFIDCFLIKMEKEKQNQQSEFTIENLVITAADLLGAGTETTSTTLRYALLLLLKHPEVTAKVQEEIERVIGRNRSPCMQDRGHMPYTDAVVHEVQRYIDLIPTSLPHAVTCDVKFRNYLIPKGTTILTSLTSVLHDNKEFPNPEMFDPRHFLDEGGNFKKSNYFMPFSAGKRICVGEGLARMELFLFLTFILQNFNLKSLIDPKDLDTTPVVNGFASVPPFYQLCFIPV
# Test: Cytochrome panel assay with activity outcomes
# Conditions: recombinant CYP, pro-luciferin dealkylation, luminescence, p450-cyp2c19; series mostly up to 57.1 µM; activity, negative = inhibition: at the top concentration
# % is set by controls: 0 for no effect and ±100 for the full control effect.
SMILES,AC50,"activity, negative = inhibition"
CCOc1ccc(NC(=O)c2ccc(OC)cc2)cc1,–,-12.6% (inactive)
Cc1cc(C)c(S(=O)(=O)N2CCN(c3ccc([N+](=O)[O-])c(NCC4CCCO4)c3)CC2)c(C)c1 (stereo not given),3.16 µM (active),–
Cc1ccc2nc(Nc3nc(-c4ccccc4)cc(=O)[nH]3)nc(C)c2c1,3.16 µM (active),–
CSc1nncc(-c2ccc(F)c(F)c2)n1,11.2 µM (active),–
CCOC(OCC)P(=O)(O)CCCNCc1ccc(Cl)c(Cl)c1,–,12.9% (inactive)
COc1ccc(-c2cc(C(F)(F)F)nc(NCc3cccnc3)n2)cc1,2.82 µM (active),–
CCOC(=O)C1=C(C)NC(=S)NC1c1cccc(O)c1 (stereo not given),25.1 µM (active),–
Cc1ccc(-n2c(C)nnc2SCC(=O)N2CCc3ccccc3C2)cc1C,22.4 µM (active),–
COc1ccccc1CNc1ccnc(-c2ccc(N(C)C)cc2)n1,10 µM (active),–
O=C(NCc1cccs1)C1CCN(S(=O)(=O)c2cccc3nsnc23)CC1,–,-20.4% (inactive)
O=[N+]([O-])C1=CC=C2C(=NC3(CCCCC3)N2O)C1=NC1CCCCC1,3.16 µM (active),–
CCc1ccc2c(-c3cccc(Cl)c3)nc(=O)n(CC)c2n1,–,-44.4% (inactive)
CS(=O)(=O)Nc1ccc(S(=O)(=O)N2CCOCC2)cc1,–,12.7% (inactive)
Cc1noc(C)c1C(=O)N1CCC2(CCCN(Cc3nccs3)C2)CC1,–,-39.5% (inactive)
C/C(=N\OC(=O)c1ccc(F)cc1)c1nccs1,17.8 µM (active),–
CO[C@@H]1COC(=O)[C@H]2CCCN2C(=O)[C@@H](C)COC(=O)[C@H](COCc2ccccc2)NC(=O)C/C=C\[C@H]1C,–,12.9% [at 11.4 µM] (inactive)
CC(C)C(=O)N1CCN(c2ccccc2NC(=O)c2cccc(Cl)c2)CC1,14.1 µM (active),–
N#CCCn1c(=O)c(-c2cccs2)nc2cnc(Nc3ccccc3)nc21,–,2.63% (inactive)
O=C(CCCN1CC=C(n2c(=O)[nH]c3ccccc32)CC1)c1ccc(F)cc1,–,-2.46% [at 25.6 µM] (inactive)
S=C(NCc1ccccn1)Nc1cccc(Cl)c1,3.55 µM (active),–
Cc1c(C)c(C)c(CC2(C)CSC2)c(CC2(C)CSC2)c1C,–,35.5% [at 11.4 µM] (inactive)
O=C(CSc1nnc2c3ccccc3c3ccccc3c2n1)Nc1ccccc1,2 µM (active),–
COc1ccc2c(C=Nc3c(C)n(C)n(-c4ccccc4)c3=O)c(O)n(Cc3ccco3)c(=O)c2c1,10 µM (active),–

SMILES,AC50,"activity, negative = inhibition"
NC1(C(=O)O)C[C@@H](C(=O)O)[C@H](C(=O)O)C1,inactive and 7.94 µM (active),–
CC(=O)c1cc2ccccc2oc1=O,–,-33.4% [at 25.6 µM] (inactive)
Nc1ncnc2c1ncn2C1CCCC1,–,4.13% (inactive)
O=C(c1cnccn1)N1CCC2(CC1)CN(Cc1cc(C(F)(F)F)cc(C(F)(F)F)c1)C2,–,-28.5% (inactive)
CC(=O)N1CCC2(CCN(Cc3ccccc3)CC2)CC1,–,-14.9% (inactive)
COCC(=O)N1CCC2(CC1)CCN(C(=O)NC(C)C)CC2,–,-30.3% (inactive)
O=C(c1ccc(Cl)cc1)N1CCN(C(=O)c2ccco2)CC1,–,-25.8% (inactive)
CCC/C=C(\CCC)C(NS(=O)(=O)c1ccc(C(F)(F)F)cc1)c1ccc(-c2ccccc2)cc1 (stereo not given),7.94 µM (active),–
C[N+](C)(C)CCOC(N)=O,–,22.8% [at 25.6 µM] (inactive)
CO/N=C\[C@@H](C)[C@H](OCc1ccccc1)C(C)C,–,2.64% [at 11.4 µM] (inactive)
O=C(CN1CCN(S(=O)(=O)c2ccc(F)cc2)CC1)Nc1ccc(Cl)c(C(F)(F)F)c1,7.94 µM (active),–
COc1ccccc1-c1nccc(NCc2cccnc2)n1,3.98 µM (active),–
CCCCC(=O)Nc1ccc(C)c(O)c1,15.8 µM (active),–
O=C(Cc1ccccc1)NC1CCN(S(=O)(=O)c2ccc(C(=O)O)cc2)CC1,–,-16.9% (inactive)
NNCCc1ccccc1,794 nM (active) and 316 nM (active),–
CCN(CC)CCNC(=O)c1ccc(Cl)c(S(=O)(=O)Nc2ccccc2OC)c1,–,-26.4% (inactive)
CCOc1cc(/C=C2/C(=O)N(c3ccccc3)N=C2C)ccc1OC(=O)c1ccco1,14.1 µM (active),–
Cc1ccc(C)c(S(=O)(=O)NC(C)C(=O)Nc2ccc(-c3nc4ccccc4s3)cc2)c1 (stereo not given),–,-21.3% (inactive)
CO[C@H]1COC(=O)[C@H]2CCCN2C(=O)[C@@H](C)COC(=O)C/C=C\[C@@H]1C,–,43.2% [at 11.4 µM] (inactive)
CC12CCC(C(=O)Nc3cccc4ccccc34)(C1Br)C2(C)C (stereo not given),8.91 µM (active),–
O=C(NNC(=O)c1ccncc1)c1ccncc1,–,6.77% [at 11.4 µM] (inactive)
CO[C@@H]1COC(=O)[C@H](CCSC)NC(=O)C/C=C\[C@@H](C)COC(=O)[C@@H]2CCCN2C(=O)C/C=C\[C@H]1C,–,43.9% [at 11.4 µM] (inactive)
Nc1ccc(S(=O)(=O)NCc2nccs2)cc1,0.0794 µM (active),–

SMILES,AC50,"activity, negative = inhibition"
CS(=O)(=O)Nc1c(O)ccc2c1CCC[C@H]2C1=NCCN1,–,-7.17% (inactive)
Cc1ccccc1OCC(=O)OC1CCN(C)CC1,–,12.3% (inactive)
NNC(=O)CCc1ccc2ccc3ccccc3c2c1,0.251 µM (active),–
Clc1ccc(COn2c(-c3ccccc3)nc3ccccc32)cc1,0.141 µM (active),–
CO/N=C(/CNC(=O)c1ccc(Cl)cc1Cl)c1ccc(Cl)cc1,0.398 µM (active),–
CN(C)CC/C=C1\c2ccccc2CSc2ccccc21,inactive,–
C=CC[C@@H]1C=C[C@@H](O/N=C\C[C@@H]2C=C[C@H](OC(C)=O)[C@H](COC(C)=O)O2)[C@@H](CO)O1,–,17.2% [at 11.4 µM] (inactive)
Nc1cc2c(nc3c4ccccc4c(N)cc3[n+]2-c2cccc3ccccc23)c2ccccc12 (tested in a mixture with another compound),1 µM (active),–
O=C1c2ccccc2N[C@H](c2cc(Cl)cc(Cl)c2O)N1CCc1ccccn1,3.98 µM (active),–
COc1cccc(-c2ccc3ncnc(NC4CC4)c3c2)c1,1.26 µM (active),–
CCN1C(=O)[C@H]2[C@H]3[C@H](O)[C@H](O)C/C(=N/O[C@@H]4O[C@H](COC(C)=O)[C@@H](OC(C)=O)[C@H](OC(C)=O)[C@H]4OC(C)=O)[C@@H]3CC[C@@H]2C1=O,–,34.2% [at 11.4 µM] (inactive)
CCOC(=O)C1=C(COc2ccc(F)cc2Cl)NC(=O)NC1c1cc(C)ccc1C (stereo not given),7.08 µM (active),–
CCCCCCc1nc2ccccc2c(=O)n1NC(=O)c1c(O)c2c(n(CC(C)C)c1=O)CCCC2,5.62 µM (active),–
NNC(=O)c1nn(-c2ccc(Cl)cc2)ccc1=O,–,86.7% (inactive)
CSCC[C@H](NC(=O)c1nn(C)c(=O)c2ccccc12)c1nc2ccccc2[nH]1,14.1 µM (active),–
CC(C)(C)N1C(=O)[C@H]2[C@H]3[C@H](O)[C@H](O)C/C(=N/NC(=O)OCc4ccccc4)[C@@H]3CC[C@@H]2C1=O,–,6.74% [at 11.4 µM] (inactive)
CC1(C)OCC([C@H](O)C2=CCCCC2=O)CO1,–,2.21% [at 11.4 µM] (inactive)
COc1ccc(/C=C(\C#N)C(N)=O)c(OC)c1,–,6.18% [at 11.4 µM] (inactive)
c1ccc(-c2nc3ccccc3o2)nc1,14.1 µM (active),–
COc1cccc(CNC(=O)C2CCN(S(=O)(=O)N3CCCCC3)CC2)c1,–,-23.7% (inactive)
CC(=O)O[C@H]1C2=CO[C@H](C)[C@H]3[C@H]4C5=C([C@H](O)[C@H]6O[C@@H]6C5=O)[C@H](O[C@H]4C)[C@@]23C(=O)[C@H]2O[C@@H]21,–,11.4% [at 11.4 µM] (inactive)
COc1ccc(Nc2cc(=O)n(C3CCCCC3)c(=O)[nH]2)c(OC)c1,10 µM (active),–
COC(=O)N1CCC[C@@]2(CCN(C(=O)Nc3ccccc3)C2)C1,–,-23.2% (inactive)

SMILES,AC50,"activity, negative = inhibition"
CCCCN1C(=O)CN(CCc2ccccc2)C(=O)C1c1ccc(OC)cc1 (stereo not given),7.08 µM (active),–
NCS(=O)(=O)O,–,8.81% [at 11.4 µM] (inactive)
CCOc1cc(CNCCO)cc(Br)c1OCc1ccccc1Cl,7.08 µM (active),–
O=C1CC(NCCC2=CCCCC2)C(=O)N1c1cccc(Cl)c1Cl (stereo not given),4.47 µM (active),–
CCCCCCCCCCCCCCSCC(=O)O,–,27.3% (inactive)
COCCN(C(=O)Nc1ccc(OC)cc1OC)C1CCN(C(C)=O)CC1,–,-21.1% (inactive)
CC(C)(C)c1onc(OCP(=O)(O)O)c1C[C@@H](N)C(=O)O,–,-1.17% (inactive)
N#Cc1cc2[nH]c(=O)c(=O)[nH]c2cc1[N+](=O)[O-],–,-9.46% (inactive)
CCOc1ccc(/C(O)=C2/C(=O)C(=O)N(CCCn3ccnc3)C2c2cccs2)cc1Cl (stereo not given),14.1 µM (active),–
Cc1ccc(CN(C(=O)c2cc3ccccc3oc2=O)C2CCS(=O)(=O)C2)cc1 (stereo not given),14.1 µM (active),–
CCCC[C@@H]1C[C@H]1C(NC(=O)c1ccccc1)c1ccccc1 (stereo not given in full),0.398 µM (active),–
O=C(NCCCN1CCN(Cc2ccccc2)CC1)C1CCN(S(=O)(=O)N2CCCC2)CC1,–,-10.4% (inactive)
CCOC(=O)c1ccc(NC(=O)CC2NCCNC2=O)cc1 (stereo not given),inactive,–
COc1ccccc1CNc1ncnc2ccc(-c3ccccc3C#N)cc12,7.94 µM (active),–
NCC(=O)N[C@H](CO)C(=O)O (H-Gly-[dS]-OH),–,-0.959% [at 11.4 µM] (inactive)
c1ccc(-c2cccc(N3CCC4(CCNCC4)CC3)c2)cc1,–,-43% (inactive)
Cc1noc(C)c1-c1nccc(NCc2cccnc2)n1,25.1 µM (active),–
CC(C)(C)OC(=O)[C@H]([C@@H]1N[C@@H](C(=O)O)C(C)(C)S1)N1C(=O)c2ccccc2C1=O,–,36.7% [at 11.4 µM] (inactive)
CN(C)CC(CN(C)C)c1ccccn1,–,4.36% [at 11.4 µM] (inactive)
CCN(CC)C(=O)CCNS(=O)(=O)c1ccc(C)cc1,5.01 µM (active),–
C=CCn1c(SCc2ccccc2)nc2scc(-c3ccc(C)o3)c2c1=O,–,-28.8% (inactive)
